Some of the results follow. Activity calls are given as the source filed them.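 Rule for the calls: active = compounds whose fitted half-maximal signal-loss concentration is at most twice their highest valid dose; inconclusive = flat curve with 30 to 70% signal loss, or poor fit; inactive = the rest.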

This assay is described as follows: HepG2 viability loss by ATP level – cell-based, CellTiter-Glo luminescence, cherry-pick, set 4, cytotoxicity control, dose response (AID 743480). The conditions noted are these: 72 h; series mostly up to 26 µM; activity change, negative = cytotoxicity: at the top concentration.
As for `CC[C@H]1OC(=O)[C@H](C)[C@@H](O[C@H]2C[C@@](C)(OC)[C@@H](O)[C@H](C)O2)[C@H](C)[C@@H](O[C@@H]2O[C@H](C)C[C@H](N(C)C)[C@H]2O)[C@](C)(O)C[C@@H](C)[C@@H]2N[C@@H](COCCOC)O[C@H]([C@H]2C)[C@]1(C)O`, the “activity change, negative = cytotoxicity” value was 23.7 unspecified (inactive). In the case of `C=CCNC(=O)c1ccccc1NC(=O)c1ccc(Cl)c(S(=O)(=O)Nc2cccc(C)c2C)c1`, the “activity change, negative = cytotoxicity” value is 13 unspecified (inactive). With `COc1ccc(Cn2c(-c3ccc(Cl)cc3)c[n+]3ccccc23)cc1` the figure was 9.96 unspecified (inactive).

The values above are taken from PubChem BioAssay AID743480 (Broad Institute, 2014).
